# According to PubChem BioAssay AID1540 (National Center for Advancing Translational Sciences (NCATS), 2009):
# Results filed as inconclusive are left out. Entries that show only a call come without a potency. The source made the active and inactive calls. Calls follow the shape of the dose curve; as a rule, active = well fitted activation curve with a large enough effect; inconclusive = small, poorly fitted or top-dose-only effect, or effect the other way; inactive = flat fitted curve, though single readings scatter.
# Molecular target: Pyruvate kinase PKM (Homo sapiens) (UniProt P14618)
# Sequence (P14618 whole entry, looked up, canonical isoform): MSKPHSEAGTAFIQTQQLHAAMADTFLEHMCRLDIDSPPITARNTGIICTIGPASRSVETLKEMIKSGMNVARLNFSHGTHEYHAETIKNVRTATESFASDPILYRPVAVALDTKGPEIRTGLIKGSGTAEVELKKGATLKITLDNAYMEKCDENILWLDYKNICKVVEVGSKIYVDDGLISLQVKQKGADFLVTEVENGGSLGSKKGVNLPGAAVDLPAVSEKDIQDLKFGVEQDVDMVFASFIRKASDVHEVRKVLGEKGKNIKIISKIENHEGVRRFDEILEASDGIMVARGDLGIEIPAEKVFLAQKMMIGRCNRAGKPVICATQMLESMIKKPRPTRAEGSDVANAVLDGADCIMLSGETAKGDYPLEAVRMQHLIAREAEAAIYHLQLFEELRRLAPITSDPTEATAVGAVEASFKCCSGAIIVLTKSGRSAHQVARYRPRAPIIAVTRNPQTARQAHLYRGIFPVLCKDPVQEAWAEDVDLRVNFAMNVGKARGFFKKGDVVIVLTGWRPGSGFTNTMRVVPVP
# Assay: Secondary assay for Activators of Human Pyruvate Kinase M2 isoform
# Conditions: purified hPK-M2, LDH-coupled NADH fluorescence kinetic; series mostly up to 57.5 µM
# Method in brief: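 Initial rates came from kinetic NADH fluorescence loss read every 30 s for 3–6 min. The LDH-coupled reaction held 10 nM hPK-M2, 0.1 mM PEP, 4.0 mM ADP, 0.2 mM NADH and 1 uM LDH at pH 8.0. Normalized between uninhibited and EC100 activation with fructose-bis-phosphate.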
smiles,measurement,value
CN(C)c1cccc(S(=O)(=O)N2CCN(S(=O)(=O)c3ccc4c(c3)OCCO4)CC2)c1,Potency,inactive
